# Measured values: the supplement of paper PMC3334620
# Whole data set: some 33,000 sequences, median “E-score (-0.5 to 0.5)” near -0.016, cut for the highest 2% near 0.3. The sample as a whole holds a higher share of the highest values than the screen did.
# Target: T1, Yer184c (UniProt P39961)
# T1 sequence: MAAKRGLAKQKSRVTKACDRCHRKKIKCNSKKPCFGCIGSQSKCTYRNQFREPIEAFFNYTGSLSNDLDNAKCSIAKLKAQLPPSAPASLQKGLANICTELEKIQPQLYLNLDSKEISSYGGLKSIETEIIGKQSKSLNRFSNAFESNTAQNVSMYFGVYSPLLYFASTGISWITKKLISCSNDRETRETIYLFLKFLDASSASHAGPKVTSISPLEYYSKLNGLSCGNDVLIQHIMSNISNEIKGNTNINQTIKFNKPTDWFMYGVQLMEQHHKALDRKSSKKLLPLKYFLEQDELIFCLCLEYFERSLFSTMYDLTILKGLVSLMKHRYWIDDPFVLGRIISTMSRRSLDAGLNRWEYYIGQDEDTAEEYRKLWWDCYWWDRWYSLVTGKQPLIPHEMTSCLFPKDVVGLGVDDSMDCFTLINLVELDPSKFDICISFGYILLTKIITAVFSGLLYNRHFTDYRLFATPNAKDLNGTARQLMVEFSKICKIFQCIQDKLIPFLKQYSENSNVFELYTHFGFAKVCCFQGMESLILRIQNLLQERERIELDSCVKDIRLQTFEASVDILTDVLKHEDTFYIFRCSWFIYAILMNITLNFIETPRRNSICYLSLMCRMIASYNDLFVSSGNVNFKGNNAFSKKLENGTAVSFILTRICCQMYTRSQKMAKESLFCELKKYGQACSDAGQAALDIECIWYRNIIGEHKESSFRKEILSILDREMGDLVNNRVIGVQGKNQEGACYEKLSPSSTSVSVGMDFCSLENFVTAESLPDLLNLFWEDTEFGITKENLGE
# Assay: PBM E-score (8-mer binding enrichment) (E-score (-0.5 to 0.5)); higher = stronger / more preferred TF binding
# Conditions: protein concentration: 100 nM; construct: GST-full length
# Procedure: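 Universal 'all 10-mer' protein binding microarrays (Agilent AMADID 015681) probed with GST-tagged S. cerevisiae TFs (full-length or DBD) made by in vitro transcription/translation (PURExpress), about 100-200 nM. Bound TF was detected with fluorescent anti-GST. Each ungapped 8-mer (which stands for itself and its reverse complement) is scored by the PBM enrichment score (E-score), a modified Wilcoxon-Mann-Whitney statistic from -0.5 to +0.5, computed with the Universal PBM Analysis Suite. Scale: above 0.35 generally sequence-specific binding.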
row,Sequence,PBM E-score
1,AGCGTTGG,-0.251
2,GCCAACCC,-0.059
3,ACGGCGCG,0.232
4,CATGCCGG,0.366
5,ATGCACCC,-0.147
6,ATATAAAC,0.17
7,GTATATAC,-0.0816
8,AGGTAGAA,-0.0769
9,CAAAGATC,0.154
10,CAGGATCG,-0.0543
11,CACGGAAC,0.349
12,CAATTGCG,-0.0249
13,ACATACTC,0.0395
14,AAACGGTA,0.163
15,TCAGGGGA,-0.252
16,CTCCGAGC,0.271
17,ATACTCCA,-0.081
18,GCGCCCTA,-0.135
19,GCTGCGAA,0.0893
20,TCCGGTAA,0.387
21,ACTAGCAC,-0.174
22,ATCCGAGG,0.182

row,Sequence,PBM E-score
1,ATATCTTG,0.0464
2,AGGCTCAA,-0.157
3,CGCCCCTC,-0.199
4,ACGGATAT,0.339
5,CCTTACCG,0.114
6,GATTTGTA,0.103
7,CTCCGGTC,0.248
8,AGCCGAAT,0.392
9,CACGGATC,0.256
10,AACGGTAC,0.187
11,CGAGCTCC,0.0493
12,ATTCGGTG,0.155
13,ACCGGAGA,0.33
14,CGGCTTCA,0.345
15,GAACGCGC,0.163
16,ATATCCGG,0.374
17,AAATGCCC,-0.175
18,ATTTTCGG,0.377
19,GGTGGGAC,-0.349
20,GAGGGAGC,-0.277
21,CTCCAAGC,-0.181
22,AACCGGGT,0.202

row,Sequence,PBM E-score
1,CGGTTGAA,0.304
2,TGGAACAA,0.195
3,GCTCGGAC,0.187
4,ATTTGCCG,0.306
5,GCATCGGC,0.176
6,CCAGATCA,0.135
7,AGATTCCT,-0.215
8,CGCTTTAC,-0.137
9,ACTTCGGC,0.269
10,GAACACCC,-0.0175
11,AGGGACTG,-0.316
12,CAAGCCCA,-0.326
13,ATTCGGCG,0.282
14,CAACAGCG,-0.182
15,GGTCCGAA,0.303
16,AATACCCG,0.104
17,GCCCGAAC,0.0908
18,CACCGAAG,0.192
19,ATTGTTCG,0.346
20,GGGCGACC,-0.167
21,ATGAAGGC,-0.0969
22,ACACAGGT,-0.289

row,Sequence,PBM E-score
1,ACCATCAG,-0.101
2,AAATCGGA,0.308
3,CGGCGAAA,0.35
4,CCATCTAC,-0.15
5,CGGGGATC,0.0365
6,GCTACCGA,0.0575
7,GTACTATA,0.176
8,ATATAACA,0.309
9,TAAGCACA,0.189
10,GTCCGAAC,0.23
11,AGGCGAGG,-0.204
12,TATTCCAA,0.115
13,ACTCGGCA,0.299
14,AACACCGC,-0.13
15,CGCCGGAG,0.222
16,CTCGGCAC,0.31
17,CCGAAAAC,0.243
18,AGGGCAAC,-0.00172
19,AAGTGGGA,0.034
20,GAGCAACA,0.128
